The test system of assay [1] is TRPC4 beta (transient receptor potential cation channel C4), mouse. Put plainly: TRPC4 cation channel opening, retest – cell-based, Fluo4 calcium, HEK293 TRPC4beta/mu-opioid, duplicates, 10 µM, confirmation (AID 2426;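 active = fluorescence ratio normalized to control raised more than 50% in primary screen plus both repeat runs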;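 for activation: percent rise of integrated ratio over buffer wells lacking compound which define 0%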). The settings on record: Fluo4 calcium fluorescence, at 10 µM; hits give high values.
For assay [2], the system named is transient receptor potential cation channel C4 beta (TRPC4), mouse. Put plainly: TRPC4 cation channel opening, second retest – cell-based, second round, Fluo4, HEK293 TRPC4beta/mu-opioid, 1 µM, confirmation (AID 2461;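 active = primary screen active and over 50% activation in each of two duplicate runs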;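 for activation: 0% = wells without test compound as baseline of integrated fluorescence ratio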). The following applies: Fluo4 calcium fluorescence, at 1 µM; hits give high values.
Assay [3] has as its system TRPC4 (transient receptor potential cation channel C4 beta), mouse. Put plainly: potentiation of DAMGO EC20 TRPC4 response – cell-based, second round, Fluo-4, HEK293 TRPC4beta/mu-opioid, 1 µM, confirmation (AID 2554;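 active = primary screen hit whose fluorescence ratio, in both repeats, exceeds the weak agonist control mean by 3 SD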). The settings on record: DAMGO EC20, Fluo-4 calcium flux, at 1 µM; hits give high values. (In general: Calcium assays in cells follow changes in intracellular calcium, usually with a dye or a luminescent sensor.)

The test system of assay [4] is TRPC4 beta (transient receptor potential cation channel C4), mouse. Description: potentiation of DAMGO EC20 TRPC4 response – cell-based, Fluo-4, HEK293 TRPC4beta/mu-opioid, confirmation (AID 2555;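 active = primary screen hit whose calcium fluorescence ratio, in both repeats, exceeds the weak agonist control mean by 3 SD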). The following applies: DAMGO EC20, Fluo-4 calcium flux, at 10 µM; hits give high values.
Assay [5] addresses Short transient receptor potential channel 4 (Mus musculus) (UniProt Q9QUQ5). Put plainly: blockers of DAMGO-evoked TRPC4 calcium flux – cell-based, Fluo4, HEK293 TRPC4beta/mu-opioid, confirmation (AID 2636;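 active = calcium signal cut by more than 3 SD below the full-agonist control yet still positive, in both repeats and the earlier primary screen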). The following applies: at 10 µM; hits give high values.
Assay [6] shares this target. Description: blockers of DAMGO-evoked TRPC4 calcium flux – cell-based, second round, Fluo4, HEK293 TRPC4beta/mu-opioid, 1 µM, confirmation (AID 2637).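 For inhibition: percent of integrated ratio relative to wells lacking test compound.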 The following applies: at 1 µM; hits give high values.
The target is the same in assay [7]. Put plainly: potentiation of DAMGO-evoked TRPC4 calcium signal – cell-based, HEK293 TRPC4/mu-opioid, Fluo-4 calcium, EC20 DAMGO, dose response (AID 434941;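 active = earlier screen potentiator hit that boosts the TRPC4 ion channel at some dose, with a dose response; inactive = no potentiation, no dose response, or not a prior hit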;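 note: calcium entry triggered by an EC20 dose of DAMGO at the co-expressed mu-opioid receptor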).
The target in assay [8] is Short transient receptor potential channel 6 (Mus musculus) (UniProt Q61143). Put plainly: TRPC6 blockade by TRPC4 inhibitor hits – cell-based, HEK293, membrane potential dye, duplicate, selectivity assay for TRPC4 inhibitor project, confirmation (AID 434948;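 active = active in primary screen and both duplicates, each dropping signal beyond three positive-control SD with fluorescence still positive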). The following applies: HEK293 TRPC6, membrane potential dye fluorescence, at 10 µM, stimulated with maximal-effect acetylcholine; hits give high values.

Assay [9] has the same target. Put plainly: TRPC6 opening by TRPC4 activator hits – cell-based, HEK293, membrane potential dye, duplicate, selectivity assay for TRPC4 activator project, confirmation (AID 434950;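 active = membrane potential signal rise above negative control mean plus 3 SD in both duplicates, also active in the earlier TRPC4 screen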;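 for activation: 0% = buffer only wells and 100% = acetylcholine maximal-effect wells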). The following applies: HEK293 TRPC6, membrane potential fluorescence, at 10 µM; activation: hits give high values; outcome: activation.
For assay [10] the target is unchanged. Put plainly: positive modulators of mouse TRPC6 channel – HEK293 cells, membrane potential dye, duplicate, selectivity assay for TRPC4 potentiator project, confirmation (AID 434952;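 active = compound raising the membrane signal above positive-control mean plus 3 SD in both repeats, and a primary screen hit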). The settings on record: HEK293 TRPC6, membrane potential dye fluorescence, at 10 µM, maximal acetylcholine added after compound; hits give high values.
Assay [11] addresses Short transient receptor potential channel 4 (Mus musculus) (UniProt Q9QUQ5). Put plainly: calcium flux activators in TRPC4/5HT1a cells, counter-screen for TRPC4 activator project, cell-based, second counter screen, HEK293 TRPC4/5HT1a, Fluo-4 (AID 434977;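 active = calcium signal rise above buffer-control mean plus 5 SD in both duplicates, and also a hit in the primary screen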;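 for activation: plate controls were assay buffer for no effect and maximal serotonin response for full effect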). The settings on record: Fluo-4 calcium flux, at 10 µM; hits give high values.
Assay [12] is described as follows: serotonin-gated TRPC4 signal block – cell-based, second counter screen, HEK293 TRPC4/5HT1a, Fluo-4, counter-screen for TRPC4 inhibitor project, confirmation (AID 434978;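 active = primary screen active whose calcium signal fell more than 3 SD beyond the full-serotonin control mean in both duplicate plates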;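 for outcome: serotonin given first at submaximal then at maximal dose after compound preincubation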). The following applies: Fluo-4 calcium flux, at 10 µM, serotonin added to trigger calcium flux; hits give high values. (In general: The purpose of a counterscreen is to sort out artefacts and off-target activity.)

Assay [13] concerns TRPC4 (mouse), co-expressed with 5HT1a in HEK293. Put plainly: enhancement of serotonin-evoked TRPC4 response – cell-based, second counter screen, HEK293 TRPC4/5HT1a, Fluo-4, counter-screen for TRPC4 potentiator project, confirmation (AID 434979;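 active = signal rise over 3 SD above mean of control wells given weak agonist, in both repeats and first screen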). The settings on record: Fluo-4 calcium flux, at 10 µM, serotonin added at its EC20 dose; hits give high values.
A short description of assay [14]: nonspecific calcium rise without TRPC4 – cell-based, HEK293 mu-opioid receptor line, counter-screen for TRPC4 activator project, confirmation (AID 449723;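 active = hit in primary screen, with calcium signal over 5 SD above buffer well mean in both duplicates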;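 note: counter screen cells carry the mu-opioid receptor alone and lack TRPC4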). The following applies: HEK293 mu-opioid cells, Fluo-4 calcium fluorescence, at 10 µM; hits give high values.
Assay [15] in a line: nonspecific potentiation of DAMGO calcium response – cell-based, HEK293 mu-opioid receptor line, counter-screen for TRPC4 allosteric potentiator project, confirmation (AID 449724;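 active = calcium signal rise more than 3 SD above the low-dose agonist control mean, in both duplicate plates and the primary screen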;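 note: HEK293 cells carrying mu-opioid receptor only with no TRPC4 channel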). The following applies: HEK293 mu-opioid receptor cells, Fluo-4 calcium flux, at 10 µM, compound added before EC20 DAMGO stimulus; hits give high values.

For part of these data: Measured potencies and affinities stand elsewhere. Calls of active or inactive are those of the source.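 Rule for the calls, unless noted: active = calcium signal ratio cut to more than 3 SD under the fully stimulated control mean yet still positive, in both repeats and the primary screen; inactive = the rest.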

A word on the inhibition: it is the change of the read-out against control, counted positive when it falls.

Sequence of Short transient receptor potential channel 6 (Mus musculus) (Q61143 whole entry, looked up): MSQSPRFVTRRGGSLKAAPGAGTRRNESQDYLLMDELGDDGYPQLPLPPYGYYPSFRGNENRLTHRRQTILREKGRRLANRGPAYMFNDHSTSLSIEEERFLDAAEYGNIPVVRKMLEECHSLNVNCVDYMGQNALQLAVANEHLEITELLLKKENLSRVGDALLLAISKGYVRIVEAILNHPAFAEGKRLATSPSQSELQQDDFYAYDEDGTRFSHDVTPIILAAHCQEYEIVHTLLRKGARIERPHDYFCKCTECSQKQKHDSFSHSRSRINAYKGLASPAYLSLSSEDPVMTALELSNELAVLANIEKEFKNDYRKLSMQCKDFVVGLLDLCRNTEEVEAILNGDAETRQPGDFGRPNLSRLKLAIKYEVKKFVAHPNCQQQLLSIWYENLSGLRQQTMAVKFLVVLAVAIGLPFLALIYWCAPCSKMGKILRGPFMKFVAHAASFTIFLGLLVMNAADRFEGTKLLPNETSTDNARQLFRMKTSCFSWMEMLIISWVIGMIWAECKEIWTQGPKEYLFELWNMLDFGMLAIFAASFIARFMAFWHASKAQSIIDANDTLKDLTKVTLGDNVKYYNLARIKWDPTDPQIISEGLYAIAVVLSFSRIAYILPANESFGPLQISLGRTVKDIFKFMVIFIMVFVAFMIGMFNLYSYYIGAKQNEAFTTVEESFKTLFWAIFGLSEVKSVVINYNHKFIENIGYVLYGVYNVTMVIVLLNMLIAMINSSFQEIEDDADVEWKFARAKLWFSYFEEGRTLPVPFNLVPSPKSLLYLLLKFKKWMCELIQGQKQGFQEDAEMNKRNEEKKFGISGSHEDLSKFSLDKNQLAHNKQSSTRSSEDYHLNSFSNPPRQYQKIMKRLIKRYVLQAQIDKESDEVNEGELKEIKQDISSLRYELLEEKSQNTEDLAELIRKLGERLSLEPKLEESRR
Sequence of Short transient receptor potential channel 4 (Mus musculus) (Q9QUQ5 whole entry, looked up): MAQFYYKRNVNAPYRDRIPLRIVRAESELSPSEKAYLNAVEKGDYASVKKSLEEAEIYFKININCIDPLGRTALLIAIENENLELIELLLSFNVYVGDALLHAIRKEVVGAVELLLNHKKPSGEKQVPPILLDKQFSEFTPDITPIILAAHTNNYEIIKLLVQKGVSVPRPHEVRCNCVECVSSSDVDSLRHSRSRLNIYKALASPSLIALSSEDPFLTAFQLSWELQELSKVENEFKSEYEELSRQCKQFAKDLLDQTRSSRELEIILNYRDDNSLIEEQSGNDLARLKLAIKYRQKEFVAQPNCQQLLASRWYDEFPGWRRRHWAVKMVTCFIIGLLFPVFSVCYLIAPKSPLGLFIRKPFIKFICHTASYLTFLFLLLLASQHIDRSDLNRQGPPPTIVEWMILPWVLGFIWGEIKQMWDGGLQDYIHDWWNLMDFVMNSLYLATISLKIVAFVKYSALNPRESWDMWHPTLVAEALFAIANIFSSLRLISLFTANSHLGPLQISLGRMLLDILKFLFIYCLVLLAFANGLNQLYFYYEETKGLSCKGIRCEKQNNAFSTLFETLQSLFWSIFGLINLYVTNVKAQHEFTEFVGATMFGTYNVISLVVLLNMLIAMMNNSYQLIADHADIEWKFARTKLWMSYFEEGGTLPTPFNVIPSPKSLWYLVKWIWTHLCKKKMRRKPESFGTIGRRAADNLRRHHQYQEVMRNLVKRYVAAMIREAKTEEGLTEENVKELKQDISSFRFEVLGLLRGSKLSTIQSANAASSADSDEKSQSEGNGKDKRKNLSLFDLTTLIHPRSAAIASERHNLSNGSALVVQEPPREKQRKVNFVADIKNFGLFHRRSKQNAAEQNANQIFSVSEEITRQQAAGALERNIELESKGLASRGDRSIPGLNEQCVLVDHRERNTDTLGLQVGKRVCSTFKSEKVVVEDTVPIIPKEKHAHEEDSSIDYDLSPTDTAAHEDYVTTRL

For `O=C(NCc1ccccc1)C1=C[C@H](c2ccc3c(c2)OCO3)C[C@H](OCc2ccc(CO)cc2)O1`, the activation in assay [1] was 142% (active); in [11] it was 115% (active). The result in [2], in [3], in assay [4], in assay [5], in assay [6] and in [7] was inactive. In addition, the call in assay [8], in assay [9], in [10], in assay [13], in assay [14] and in assay [15] was inactive. The inhibition in assay [12] is 18.1% (active).
For the compound `COc1ccc(C(CNC(=O)c2cccc3cccnc23)N(C)C)cc1` (stereo not given), the activation is 132% (active) in [1] and 33% (active) in assay [9]. The outcome in assay [2], in [3], in assay [4], in assay [5], in assay [7] and in assay [8] was inactive. Further, the outcome in assay [10], in [11], in assay [12], in [13], in [14] and in assay [15] was inactive. The inhibition in [6] was 80% (active).
For `COc1ccc(/C=C/C(=O)Nc2ccccc2C(=O)NCC(c2ccc(OC)cc2)N(C)C)cc1` (stereo not given), the result in assay [1], in assay [2], in [3], in assay [4], in assay [7] and in assay [8] was inactive. The compound was called inactive in assay [9], in assay [10], in [11], in [12], in assay [13] and in assay [14]. Also, the outcome in assay [15] was inactive. Moreover, the figures for the inhibition in assay [5] and in assay [6] were 101% (active) and 81% (active), respectively.
Regarding `COc1ccc(CCN(C)CCN2C(=O)c3ccccc3C2=O)cc1OC`, the figures for the activation in assay [1], in assay [2] and in [11] were 252% (active), 103% (active) and 96.5% (active), respectively. In addition, the outcome in [3], in [4], in assay [5], in assay [7], in assay [8] and in assay [9] was inactive. The outcome in assay [10], in assay [13], in [14] and in assay [15] was inactive. Further, the inhibition in assay [6] was 43% (active); in [12], 1.2% (active).
For `CCOc1ccccc1N(CC(=O)N1CCOCC1)S(=O)(=O)c1ccccc1`, the activation was 155% (active) in assay [1], 56.5% (active) in [9], 94% (active) in assay [11] and 74.4% (active) in assay [14]. The outcome in assay [2], in assay [3], in assay [4], in [5], in assay [6] and in assay [7] was inactive. Also, the call in [8], in [10], in [13] and in assay [15] was inactive. Further, the inhibition in assay [12] was 16% (active).
In the case of `Cc1ccc(COn2c(-c3ccc(Cl)cc3Cl)nc3ncccc32)cc1`, the outcome in assay [1], in [2], in [3], in assay [4], in assay [5] and in assay [6] was inactive. In addition, the outcome in assay [7], in assay [8], in assay [10], in [11], in [12] and in assay [13] was inactive. In addition, the result in assay [14] and in assay [15] was inactive. Besides, the activation in assay [9] was 46% (active).
With `O=c1c2c(-c3ccccc3)csc2ncn1/N=C/c1cccc([N+](=O)[O-])c1O`, the result in assay [1], in assay [2], in [3], in assay [4], in [7] and in assay [8] was inactive. The call in [9], in assay [10], in assay [13], in [14] and in [15] was inactive. The results for the inhibition in [5], in assay [6] and in assay [12] were 90% (active), 39% (active) and 27.2% (active), respectively. Besides, the activation in [11] was 36.1% (active).
Consider `Cc1c(C(=O)N(Cc2cccs2)C2CCS(=O)(=O)C2)oc2ccccc12` (stereo not given), for which the result in assay [1], in assay [2], in [3], in [4], in [6] and in assay [7] was inactive. The call in assay [8], in assay [10], in [11], in assay [12], in [13] and in [14] was inactive. Further, in assay [15], the result was inactive. The inhibition in assay [5] is 97% (active). For the same compound, the activation in assay [9] was 56.5% (active).
Consider `CN(C)C(CNC(=O)C1CCN(S(=O)(=O)c2cccc(C(F)(F)F)c2)CC1)c1ccccc1` (stereo not given), for which the outcome in [1], in assay [2], in assay [3], in [4], in assay [5] and in assay [7] was inactive. The outcome in assay [8], in assay [9], in [10], in assay [11], in [12] and in assay [13] was inactive. In addition, the result in assay [14] and in assay [15] was inactive. In addition, the inhibition in assay [6] is 85% (active).

(Values after PubChem BioAssay.)
